# Assay outcomes from PubChem BioAssay.
# HepG2 viability: qHTS for Inhibitors of TGF-b: Cytotox Counterscreen; HepG2 CAGA-GFP viability, ATP luminescence, 18 h; Potency, µM (titrated, usually from 46.1 µM), hits mostly cytotoxic; 410,000 compounds, 0.76% hits; AID 588856, 2011
#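 CellTiter-Glo luminescence gave cytotoxicity after 18 hours at 37 degrees C. The cells were HepG2 CAGA-GFP in 1% FBS DMEM, stimulated with 500 pg/mL TGF-beta after compound addition. %Activity was normalised to no-cell wells (complete cell-killing) and DMSO (no toxicity), and curves were fitted and classified.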
# TDP1 cell CPT: qHTS for Inhibitors of human tyrosyl-DNA phosphodiesterase 1 (TDP1): qHTS in cells in presence of CPT | chicken DT40 Tdp1-/-;hTDP1 cells + 20 nM CPT, ATP luminescence, 48 h | Potency, µM (series often up to 46.2 µM), usual class: inhibitors | 420,000 compounds, 12% hits; note: nearly all actives have a fitted effect of over 55% in size
#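 Chicken DT40 Tdp1-/- cells stably complemented with human TDP1 were seeded at 400 cells/well in medium containing 20 nM camptothecin, exposed to pin-transferred compounds, and grown at 37 °C for at least 48 hr. Viability was read as ATP luminescence.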
# TGFb inhibitor: qHTS for Inhibitors of TGF-b; HepG2 CAGA-GFP TGF-b/SMAD3 reporter, GFP fluorescence, 18 h; TGF-beta stimulated, 500 pg/mL final; Potency, µM (highest dose often 46.1 µM), actives largely listed as inhibitors; 410,000 compounds, 1.2% hits; note: nearly all actives have a fitted effect of over 65% in size
#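 HEPG2 CAGA-GFP cells (1000/well, DMEM with 1% FBS) were pre-incubated 2 h at 37 degrees C, given compound by pin tool, then stimulated with TGF-beta at 500 pg/mL final for 18 h before per-cell GFP fluorescence imaging.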
# TDP1 block: qHTS Assay for Inhibitors of Tyrosyl-DNA Phosphodiesterase (TDP1); Tyrosyl-DNA phosphodiesterase 1 (Homo sapiens), Q9NUW8; recombinant TDP1, AlphaScreen DNA substrate cleavage; Potency, µM (series often up to 130 µM), actives largely listed as inhibitors; 350,000 compounds, 0.28% hits; AID 485290, 2010; note: nearly all actives have a fitted effect of over 40% in size
# Target sequence (Q9NUW8 whole entry, looked up): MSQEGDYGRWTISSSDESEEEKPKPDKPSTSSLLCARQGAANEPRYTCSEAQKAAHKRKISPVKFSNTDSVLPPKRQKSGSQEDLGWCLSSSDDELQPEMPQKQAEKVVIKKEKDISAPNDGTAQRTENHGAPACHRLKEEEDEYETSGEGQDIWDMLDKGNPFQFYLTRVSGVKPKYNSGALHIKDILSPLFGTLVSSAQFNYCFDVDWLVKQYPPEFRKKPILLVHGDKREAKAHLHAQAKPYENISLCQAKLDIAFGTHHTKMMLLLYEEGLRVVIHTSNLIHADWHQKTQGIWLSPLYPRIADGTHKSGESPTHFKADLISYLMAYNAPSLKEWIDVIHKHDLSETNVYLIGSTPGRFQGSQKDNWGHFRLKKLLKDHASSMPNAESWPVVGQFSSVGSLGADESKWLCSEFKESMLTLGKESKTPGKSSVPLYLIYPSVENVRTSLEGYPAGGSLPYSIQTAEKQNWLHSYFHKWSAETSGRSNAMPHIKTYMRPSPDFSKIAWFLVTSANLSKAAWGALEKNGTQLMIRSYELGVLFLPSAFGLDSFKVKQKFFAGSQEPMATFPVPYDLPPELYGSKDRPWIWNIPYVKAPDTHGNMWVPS
#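 Tdp1 1 nM final; 15 min RT w/ cpd; substrate 15 nM, 5 min; beads 10 ug/ml, 10 min; AlphaScreen read. Neg ctrl: no enzyme.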
# DT40 TDP1 no CPT: qHTS for Inhibitors of human tyrosyl-DNA phosphodiesterase 1 (TDP1): qHTS in cells in absence of CPT | Potency, µM (top dose mostly 46.2 µM), actives largely listed as inhibitors | AID 686978, 2013 | DT40 Tdp1-/- hTDP1 cells, no CPT, ATP luminescence, 48 h | 420,000 compounds, 15% hits; note: nearly all actives have a fitted effect of over 55% in size
#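 Luminescent ATP content (CellTiter-Glo) served as the growth readout. Knockout chicken DT40 cells expressing human TDP1 were exposed to compounds without camptothecin for a minimum 48 hr at 37 °C.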
# IL-1B inflam inh: qHTS for Inhibitors of Inflammasome Signaling: IL-1-beta AlphaLISA Primary Screen; 360,000 compounds, 4.7% hits; AID 743279, 2014; THP-1 LPS/ATP IL-1B secretion, AlphaLISA, 16 h; hits give low values; activity change, % at 57.5 µM; in the data active = activity change below about -50%; inconclusive = mostly about -30% to -49%
#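 THP-1 cells pretreated 1 hr with compounds (up to 57.5 uM final), then stimulated with LPS (250 ng/mL final) plus ATP (1.25 mM final); secreted IL-1B measured by AlphaLISA after 16 hr, decreased signal indicating inhibition.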
# A number is an active result; i = inactive; ? = inconclusive; nt = no result shown. Sampled rows, rich in hits. Any-hit rate of the full collection: about 18%. Unless noted, calls come from the whole dose curve; as a rule, active = well fitted curve in the direction sought with a large enough effect; inconclusive = small, poorly fitted or top-dose-only effect, or another doubt; inactive = no such curve, though single readings can be large; an effect the other way counts as inactive or inconclusive.
SMILES,HepG2 viability,TDP1 cell CPT,TGFb inhibitor,TDP1 block,DT40 TDP1 no CPT,IL-1B inflam inh
C[C@H]1CN([C@@H](C)CO)C(=O)CCCn2nncc2CO[C@@H]1CN(C)S(=O)(=O)c1ccc(Oc2ccccc2)nc1,i,i,i,nt,i,i
O=C1C(Nc2ccccc2)=CC(=O)c2ncccc21,nt,1µM,nt,i,1.1µM,nt
CC(C)N=C(N)/N=C(\N)Nc1ccc(Cl)cc1,nt,nt,nt,i,nt,nt
COc1ccc(/C=N/NC(=O)C(=O)/C=C2\NC3(CCCC3)Cc3ccccc32)cc1,i,?,i,i,?,i
O=C(O)c1cc(N2CCCC2)ccn1,i,i,i,nt,i,i
Cc1[nH]c2ccccc2c(=O)c1C(=O)/C=C/c1ccccc1,i,5.2µM,?,nt,2.3µM,-101
CCOC(=O)C1=CCC(c2cccc(Cl)c2)N(S(=O)(=O)c2ccc(C)cc2)C1 (centres undefined),i,15µM,?,nt,12µM,i
CN1CCN(C(=O)c2cccc(-c3cnc4cnc(-c5ccccc5Oc5ccccc5)cn34)c2)CC1,i,18.4µM,i,nt,13µM,-57.1
Cc1nnc(Cc2ccco2)c2n[nH]c(C)c12,i,?,i,nt,?,i
O=C(O)/C=C(\CC(=O)O)C(=O)O,nt,i,nt,i,i,nt
CCOC(=O)N1CCN(Cc2nc3cc(NC(=O)c4cccs4)ccc3n2CC)CC1,i,23.1µM,i,i,25.9µM,?
CC(=O)NCCNc1nc2cc(-c3ccc(Cl)cc3C)sc2c(=O)n1C,i,?,i,nt,?,i
Cc1ccc(C)c(C(=O)CCC(=O)NNC(=O)Cn2nc(C)cc2C)c1,i,?,i,nt,2.06µM,i
O=C1C2CCCCC2C(=O)N1c1ccc(S(=O)(=O)Nc2ncccn2)cc1 (centres undefined),i,i,i,i,i,i
Oc1ccccc1C1C=C(c2ccc3c(c2)OCO3)NC(c2cccc(Cl)c2)N1 (centres undefined),i,?,?,i,13µM,nt
O=C1c2ccccc2-c2onc3ccc(Oc4ccccc4)c1c23,i,3.3µM,?,i,2.6µM,i
Cc1cccc2sc(N(CCN(C)C)C(=O)c3cc(Cl)sc3Cl)nc12,i,?,i,i,?,i
COc1ccc(-c2ccc(F)cc2)cc1C1C2C=CCC(C)C2C(=O)N1Cc1ccccc1 (centres undefined),i,nt,i,i,nt,nt
Cc1ccc(Nc2c(-c3ccc(N(C)C)cc3)nc3ccccn23)cc1,i,?,i,i,?,nt
O=C1c2ccccc2S(=O)(=O)c2cc(N3CCN(C(=O)c4ccccc4)CC3)ccc21,i,15µM,i,nt,21µM,-67
O=C(O)c1cc(-n2c(/C=C\c3ccc(F)cc3)nc3ccccc3c2=O)ccc1Cl,i,15µM,?,i,21µM,nt
Cc1cc(C)cc(N(CC(=O)Nc2ccc(-c3nc4ccc(C)cc4s3)cc2)S(C)(=O)=O)c1,i,23µM,i,i,15µM,i
CN1/C(=C\C(=O)CSc2nncn2C)C(C)(C)c2ccccc21,i,i,i,i,i,i
CCOC(=O)c1cc(-c2ccc(C)cc2)n(CCC(=O)N2CCN(c3ccccn3)CC2)c1C,i,23µM,?,i,23µM,-56
c1ccc(-c2ccc(CNC3CC3)cc2)cc1,i,?,i,nt,i,-87
SMILES,HepG2 viability,TDP1 cell CPT,TGFb inhibitor,TDP1 block,DT40 TDP1 no CPT,IL-1B inflam inh
COC(=O)[C@@]12C[C@@H](CC(=O)N3CCCC3)C(=O)N(CCc3ccc(OC)c(OC)c3)C1=CCC(C)(C)C2,nt,?,nt,nt,?,i
CC(=O)c1ccc(NC(=O)c2nc(-c3ccccc3)n(-c3ccc(C)cc3)n2)cc1,i,?,i,i,18µM,nt
Cc1cccc(C)c1NC(=O)CC(NCCc1ccccc1)C(=O)O (centres undefined),i,i,i,i,i,i
Cc1cc(C(=O)OCC(=O)NC2CCS(=O)(=O)C2)c(C)n1-c1ccccc1 (centres undefined),i,?,i,i,12µM,i
S=C(NCCc1ccccc1)N1CCC2CC1c1cc(-c3ccc4c(c3)OCO4)ccc12 (centres undefined),i,8.2µM,?,nt,9.2µM,i
Cc1ccc(C(C)C)c(OCCNCc2ccccc2)c1,i,?,i,nt,21µM,?
O=C(CSc1nnc(-c2ccc(O)cc2)o1)c1ccc(Br)cc1,i,?,i,i,?,nt
Cc1ccccc1CNC(=O)c1ccc2sc([C@H]3C[C@H](O)[C@@H](CO)O3)nc2c1,i,i,i,nt,?,i
COC(=O)C1=C(O)C2(C(=O)O)CC(C(=O)OC)=C(O)C(C(=O)O)(C1)C2,i,i,i,nt,10µM,nt
Cc1ccc(Cl)cc1,nt,nt,nt,i,nt,nt
Cc1ccc(-c2noc(CSc3nnc(Cc4ccccc4)n3-c3cccc(C)c3)n2)cc1,i,?,?,i,18µM,?
Cc1ccc(Cl)cc1N1CCN(C(=O)c2ccc(CS(=O)c3ccccc3)o2)CC1 (centres undefined),i,2.6µM,?,i,5.2µM,nt
N#CC1(NC(=O)CSc2nnc(C3CC3)n2N)CCCCC1,i,i,i,nt,i,i
